Sm TGR block – inhibitors of Schistosoma mansoni thioredoxin glutathione reductase; Q962Y6; purified TGR, DTNB reduction, TNB absorbance 405 nm; Potency, µM (top dose mostly 114 µM), without a hit: at the highest dose activity change, negative = inhibition, most hits filed as inhibitors; actives 3% (n = 360,000); active means well fitted inhibition curve with a large enough effect; inconclusive means small, poorly fitted or top-dose-only effect; inactive means no such curve, though single readings can be large or run the other way; further: potency means the concentration at half of the fitted maximal effect; on the % scale 0 is the no-effect control and ±100 the full control effect; nearly all actives have a fitted effect of over 60% in size
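TGR 20 nM + NADPH 100 uM (dispensed conc.), cpd preinc 15 min RT; start with NADPH (500 uM addition) then DTNB (15 mM addition). Kinetic TNB absorbance, 405 nm filter. Four-parameter Hill fit across titration.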
Shiga toxin inh – blocks Shiga toxin action in Vero cells; inhibition, % at 38.7 µM; actives 9.2% (n = 290,000); AID 2315; Vero cells, Shiga toxin protein synthesis inhibition reporter; in the data active means inhibition mostly above about 28%, no sharp cut-off; inactive means mostly below about 43%; further: 0% is about no effect
FMDV inh – blocks foot and mouth disease virus. FMDV antiviral cell-based qHTS. Potency, µM (series often up to 57.9 µM), inactives show at the highest dose activity change, negative = inhibition, usual class: inhibitors. actives 1.2% (n = 410,000); calls by dose curve; tested in HEK293T cells; further: read-out not given here; potency means the concentration at half of the fitted maximal effect; on the % scale 0 is the no-effect control and ±100 the full control effect; nearly all actives have a fitted effect of over 45% in size
CHX counter – counter-screen for Shiga toxin inhibitors: cycloheximide protein synthesis inhibition | max response, % | cell reporter, cycloheximide protein synthesis inhibition counterscreen | AID 2314 | actives 12% (n = 300,000); in the data active means max response mostly above about 13%, no sharp cut-off; inactive means mostly below about 14%; further: read at 38.3 µM for the half of the compounds with a filed dose; 0% is about no effect
Starred values were filed as active, the others as inactive; i = inactive; ? = inconclusive; . = no result given; [ ] = remark or other dose. Only some compounds are listed: those with a hit (about 12% of all), similar ones and a draw of the others.

SMILES	Sm TGR block	Shiga toxin inh	FMDV inh	CHX counter
Cc1c(NC(=O)c2cc3ccccc3o2)c(=O)n(-c2ccccc2)n1C	1%	3	18%	-3
N#CC1=C(N)SC(N)=C(C#N)C1c1ccoc1	5µM*	-1	.	0
CCN1c2ccccc2NC2C1C(C(C)=O)C(=O)N2c1ccc(Cl)cc1 (configuration not stated)	-10%	-9	.	-1
CC1CCN(C(=O)COC(=O)c2cc3ccccc3cc2O)CC1	2%	59	-13%	42*
COc1cccc(Nc2nnc(SCN3C(=O)c4ccccc4C3=O)s2)c1	6%	3	11%	6
Cc1ccc(N=Cc2cc3c(cc2[N+](=O)[O-])OCO3)cc1[N+](=O)[O-]	.	.	8%	.
COc1ccc2c3c(c(=O)oc2c1)C1O[C@](CCCCN2C(=O)c4ccccc4C2=O)(Cc2cc(OC)c(OC)cc21)O3	?	i	.	-2
CC(C)(C)OC(=O)NCCCCCNC(=O)c1nc[nH]c1C(=O)NCCCCCNC(=O)OC(C)(C)C	.	.	13µM*	.
Cc1cc(C(=O)N/N=C/c2ccccc2)c(C)o1	0%	68*	14%	58*
Cc1ccc(-n2c(C)c(C)c3c(NCCCO)ncnc32)cc1	-5%	120*	21%	45*
CCCCNC(=O)CSc1nnc(NC(C)=O)s1	-15%	52	-6%	-1
COc1cccc(NC(=O)CSc2c(C)cnc3c2c(=O)n(C)c(=O)n3C)c1	8%	.	-12%	.
Nc1nonc1C(=O)N/N=C/c1cc2c(cc1[N+](=O)[O-])OCO2	8%	33	-3%	8
COCc1c(C(=O)NC2CCCCCC2)cnn1-c1nccc(-c2cc(C)sc2C)n1	.	.	50%	.
CC(=O)n1cc(/C=N/NC(N)=S)c2ccccc21	?	-12	-2%	17
CC(C)(C)NC(=O)C(=O)N/N=C/c1cccs1	6%	67*	54%	37*
COc1cccc(Nc2nc(C)nc3c2oc2ccccc23)c1	7%	31	-25%	11
N/C(=N\OC(=O)N1CCOCC1)c1ccc(Cl)cc1	1%	53*	16%	55*
Cc1ccc(S(=O)(=O)Nc2nc3n(n2)C(c2ccc(Cl)cc2)CC(=O)N3)cc1 (configuration not stated)	11%	-21	-14%	-2
CS(=O)(=O)Nc1ccc(C(=O)NCCSCc2ccccc2)cc1	15%	-8	-18%	-1
COc1ccccc1S(=O)(=O)Cc1ccc(C(=O)NCc2ccco2)o1	-27%	-1	-8%	-2
COc1ccc(NC(=O)Cn2c(=O)oc3cc(S(=O)(=O)NC4CCCC4)ccc32)cc1OC	-5%	.	43%	.
Oc1ccc2ccccc2c1N=Nc1ccccn1	-7%	18	?	15
O=C(N/N=C\c1ccc([N+](=O)[O-])o1)c1cncc(Br)c1	35µM*	-22	?	-3
COc1ccc(S(=O)(=O)Cc2ccc(C(=O)NCCCN3CCc4ccccc4C3)o2)cc1	45µM*	19	-9%	-4
SMILES	Sm TGR block	Shiga toxin inh	FMDV inh	CHX counter
O=[N+]([O-])c1cccnc1N1CCN(c2ccccc2F)CC1	15%	26	0%	18*
c1ccc2c(c1)[nH]c1c(NCC3CCCO3)ncnc12 (configuration not stated)	4%	-5	?	-4
CCNc1ncc2nc(-c3cccs3)c(=O)n(C)c2n1	.	.	32%	.
Cc1cc([N+](=O)[O-])ccc1NC(=O)c1cc2ccccc2o1	6%	168*	43%	30*
Cc1cccc(-c2nc3ccccc3c(=O)n2N)c1	-13%	-6	-15%	1
O=C(COc1ccc(Cl)cc1Cl)NNC(=S)NC(=O)c1ccco1	1%	10	-5%	1
O=C(NC(=S)Nc1ccc([N+](=O)[O-])cc1)c1ccco1	.	.	61%	.
O=C(Nc1ccc2cn[nH]c2c1)c1ccc(Cl)c(S(=O)(=O)N2CCOCC2)c1	-16%	5	-17%	45*
COc1ccc(OCC(=O)Nc2cccc(-c3nc4ccccc4o3)c2)cc1	5%	123*	-1%	45*
CCc1ccc(-c2cc(C)no2)cc1S(=O)(=O)NCCc1ccccc1	1%	19	35%	35*
NC(=O)c1nsc(C(=O)N(c2ccc(Cl)cc2)C(C(=O)NCC2CCCO2)c2cccs2)c1N (configuration not stated)	0%	21	-27%	-1
CCN(CC)S(=O)(=O)c1ccc2oc(SCC(=O)NC3CC3)nc2c1	-15%	-11	-14%	2
CCOC(=O)C(C)n1cnc2c(cnn2-c2ccc(Cl)cc2)c1=O (configuration not stated)	-3%	-25	-49%	11
COC(c1ccc2c(c1)CN(C(=O)Cn1nc(C)c3ccccc3c1=O)CCO2)C1CCCCC1 (configuration not stated)	.	.	-18%	.
C=CCNc1nc(-c2ccc([N+](=O)[O-])cc2)cs1	0%	63*	-3%	56*
O=C(Nc1ccccc1C(=O)Nc1ccccc1)c1ccco1	5%	30	-5%	6
O=C(CCOc1ccccc1F)N1CCN(c2ccccc2O)CC1	-29%	70*	1%	31*
CC1CCN(C(=O)CCCC(=O)N2CCC(C)CC2)CC1	-27%	24*	1%	19
Cc1ccc(NC(=O)c2cnn3c(C(F)F)cc(-c4ccccc4)nc23)c(C)c1	64%	.	-17%	.
CCOc1ccc(/C=C/C(=O)C(C(N)=O)=C2SCCS2)cc1	6%	57*	22%	34*
Cc1ccc2c(c1)C(c1ccncc1)=NNC(c1ccccc1)=N2	17%	103*	52%	50*
CCC(=O)Nc1ccc(-c2ccc(N3CCN(C)CC3)nn2)cc1	-10%	35*	32%	26*
Cc1nn(CCOc2ccccc2)c(=O)n1-c1ccc(F)cc1	-1%	62*	64%	32*
Cc1ccc2nc(-c3ccc(NC(=O)CN4CCN(c5ccccn5)CC4)cc3)sc2c1	-2%	90*	15%	29*
CCN(CC(=O)Nc1ccc(C(C)=O)cc1)CC(=O)Nc1ccccc1C(F)(F)F	32µM*	-3	1%	-6
SMILES	Sm TGR block	Shiga toxin inh	FMDV inh	CHX counter
CCC(=O)N(Cc1ccc(S(N)(=O)=O)cc1)C1CC(=O)N(c2ccc(OC)cc2)C1=O (configuration not stated)	28µM*	-9	-14%	-3
O=C(N/N=C/c1ccccc1)NC1CCCCC1	-10%	46	39%	31*
CC(C)CC(=O)Nc1c2c(nn1-c1ccc(F)cc1)CS(=O)(=O)C2	12%	-7	-8%	-5
COc1cc(CNc2ncnc3c2[nH]c2ccc(C)cc23)cc(OC)c1	6%	-3	?	-1
Cc1cccc(Nc2ncc(NC(=O)c3cccc(F)c3)c(Nc3cccc(C)c3)n2)c1	2%	.	-15%	.
Cc1ccc(CC2SC(N=C(N)N)=NC2=O)cc1 (configuration not stated)	-6%	23	-2%	-4
CCc1cccc(NC(=O)c2ccc3c(=O)n4c(nc3c2)CCCCC4)c1	30%	76*	-29%	38*
COc1cccc(-n2cc(C(=O)Nc3cc(OC)c(OC)c(OC)c3)c3ccccc3c2=O)c1	9%	.	-16%	.

Screens (PubChem)
